Structures are written as SMILES. Unmarked numbers belong to inactive results. Inconclusive results are not listed. Active and inactive are the calls of the source. Unless noted, the call rests on the fitted dose curve; in most records, active means well fitted curve in the direction sought with a large enough effect; inconclusive means small, poorly fitted or top-dose-only effect, or another doubt; inactive means no such curve, though single readings can be large; an effect the other way counts as inactive or inconclusive.

In assay [1] the target is Cytochrome P450 3A4 (Homo sapiens) (UniProt P08684). Nature of the assay: qHTS Assay for Activators of Cytochrome P450 3A4 (AID 885). Further: nearly all actives have a fitted effect of over 65% in size. Conditions: recombinant CYP3A4, Luciferin-PPXE luminescence, 60 min; series mostly up to 57.1 µM. In outline: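 Steps: enzyme/substrate mix dispensed; compound added, 10 min RT; NADPH regeneration solution added, 60 min RT; luciferin detection buffer stops reaction; 20 min later luminescence measured.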
Background: Quantitative high-throughput screening tests each substance at several concentrations.

Assay [2] in a line: Confirmation and Secondary Assay for Modulators of Hemoglobin Beta Chain Splicing at IVS2 654 locus (AID 910).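 Further: HeLa cells stably carrying EGFP split by mutant beta-globin IVS2-654 intron; per-well total GFP intensity by laser scanning cytometry after 2-day treatment; % of control where 0% means no effect.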 Conditions: HeLa EGFP-654 splicing reporter, GFP fluorescence, 48 h; series mostly up to 46.1 µM. An outline of the steps: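 Readout: per-well total peak green fluorescence (488 nm ex, 500–520 nm em) from objects 5–250 µm, reflecting correct splicing of an EGFP-654 reporter. Compounds were applied for 2 days at 37 °C to overnight-plated HeLa EGFP-654 cells; controls were DMSO and 500 nM IVS2-654 PNA.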

Assay [3] addresses Cytochrome P450 2C19 (Homo sapiens) (UniProt P33261). Nature of the assay: qHTS Assay for Inhibitors and Substrates of Cytochrome P450 2C19 (AID 899). Further: nearly all actives have a fitted effect of over 60% in size. Further: potency means the concentration at half of the fitted maximal effect. The following applies: recombinant CYP2C19, luciferin-H EGE luminescence; series mostly up to 11.4 µM. An outline of the steps: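 5nM enzyme + 10uM Luciferin-H EGE (=KM), 50mM KPO4; cpd pin-transferred, 10 min 37C; NADPH regen, 60 min 37C; stopped w/ luciferin detection reagent, 20 min; luminescence. Normalized to 57uM ketoconazole (AC100).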

The nature of assay [4]: qHTS Assay for Identification of Small Molecule Agonists for Hypoxia Response Element Signaling Pathway (AID 914; active means well fitted activation curve with a large enough effect in the signal ratio, with a control signal flat, not every such curve was filed as active; the % refers to the signal ratio; further: % of control where 0% means no effect). The following applies: ME-180 (cervical carcinoma) HRE-bla reporter, beta-lactamase ratio, CoCl2, 17 h; hits give high values. An outline of the steps: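 qHTS titration; ME-180 HRE-bla cells; EC50 CoCl2 co-treatment, 17 h at 37 degrees Celsius; CCF4 dye, ex 405nm, em 460nm and 530nm; %Activity from ratio; AC50.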

Assay [5] is described as follows: Confirmation and Secondary Assay for Modulators of Hemoglobin Beta Chain Splicing at IVS2 705 locus (AID 930).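 Further: GFP fluorescence per well restored by corrected splicing of the IVS2-705 intron in EGFP; % of control where 0% means no effect.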 Conditions: HeLa EGFP-705 splicing reporter, GFP fluorescence, 48 h; series mostly up to 46.1 µM. In outline: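 Secondary splice-site specificity test uses HeLa expressing CMV-driven EGFP interrupted by IVS2-705; cells were treated 2 days at 37C with 500 nM antisense PNA as positive control.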

Assay [6] deals with Cytochrome P450 2D6 (Homo sapiens) (UniProt P10635). Nature of the assay: qHTS Assay for Inhibitors and Substrates of Cytochrome P450 2D6 (AID 891).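 Further: luciferin methyl ether substrate demethylated by CYP2D6 with NADPH regeneration; on the % scale 0 is the no-effect control and ±100 the full control effect; nearly all actives have a fitted effect of over 60% in size.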 Conditions: recombinant CYP2D6, luciferin-ME EGE luminescence; series mostly up to 11.4 µM. An outline of the steps: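 Human CYP2D6 (5 nM) with 30 uM Luciferin-ME EGE (at Km) in 100 mM KPO4, compound preincubated 10 min, then NADPH regeneration system for 60 min at room temperature. Luciferin read by luminescence; normalized to 1.43 uM quinidine.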
Cytochrome P450 2D6 (Homo sapiens), sequence (P10635 whole entry, looked up): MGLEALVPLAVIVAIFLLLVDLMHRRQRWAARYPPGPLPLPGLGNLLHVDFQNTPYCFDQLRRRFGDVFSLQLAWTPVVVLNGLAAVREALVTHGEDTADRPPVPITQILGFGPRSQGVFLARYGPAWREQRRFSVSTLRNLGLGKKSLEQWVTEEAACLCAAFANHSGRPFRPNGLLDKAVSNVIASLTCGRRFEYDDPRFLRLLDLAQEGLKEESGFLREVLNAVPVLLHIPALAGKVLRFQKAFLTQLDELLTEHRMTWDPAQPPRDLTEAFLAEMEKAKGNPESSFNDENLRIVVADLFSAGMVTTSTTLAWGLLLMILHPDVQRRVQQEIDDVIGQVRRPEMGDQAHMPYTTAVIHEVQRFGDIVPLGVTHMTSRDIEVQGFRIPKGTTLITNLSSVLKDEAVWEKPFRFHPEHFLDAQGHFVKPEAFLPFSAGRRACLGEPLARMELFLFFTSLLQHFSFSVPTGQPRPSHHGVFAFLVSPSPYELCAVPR

Cytochrome P450 2C19 (Homo sapiens), sequence (P33261 whole entry, looked up): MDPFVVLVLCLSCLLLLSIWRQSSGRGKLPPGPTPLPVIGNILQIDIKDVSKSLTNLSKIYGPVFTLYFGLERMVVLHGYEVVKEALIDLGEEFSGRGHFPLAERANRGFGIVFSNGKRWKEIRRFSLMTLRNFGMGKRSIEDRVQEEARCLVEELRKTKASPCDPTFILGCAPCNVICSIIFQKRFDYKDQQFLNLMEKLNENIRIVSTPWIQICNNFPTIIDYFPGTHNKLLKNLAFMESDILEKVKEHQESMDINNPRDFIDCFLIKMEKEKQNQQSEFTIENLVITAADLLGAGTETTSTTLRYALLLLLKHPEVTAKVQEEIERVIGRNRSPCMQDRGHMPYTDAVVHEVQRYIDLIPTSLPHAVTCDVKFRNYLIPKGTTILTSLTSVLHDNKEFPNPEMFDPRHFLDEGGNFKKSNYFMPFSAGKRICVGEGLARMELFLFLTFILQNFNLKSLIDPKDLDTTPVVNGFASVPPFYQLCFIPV
Cytochrome P450 3A4 (Homo sapiens), sequence (P08684 whole entry, looked up): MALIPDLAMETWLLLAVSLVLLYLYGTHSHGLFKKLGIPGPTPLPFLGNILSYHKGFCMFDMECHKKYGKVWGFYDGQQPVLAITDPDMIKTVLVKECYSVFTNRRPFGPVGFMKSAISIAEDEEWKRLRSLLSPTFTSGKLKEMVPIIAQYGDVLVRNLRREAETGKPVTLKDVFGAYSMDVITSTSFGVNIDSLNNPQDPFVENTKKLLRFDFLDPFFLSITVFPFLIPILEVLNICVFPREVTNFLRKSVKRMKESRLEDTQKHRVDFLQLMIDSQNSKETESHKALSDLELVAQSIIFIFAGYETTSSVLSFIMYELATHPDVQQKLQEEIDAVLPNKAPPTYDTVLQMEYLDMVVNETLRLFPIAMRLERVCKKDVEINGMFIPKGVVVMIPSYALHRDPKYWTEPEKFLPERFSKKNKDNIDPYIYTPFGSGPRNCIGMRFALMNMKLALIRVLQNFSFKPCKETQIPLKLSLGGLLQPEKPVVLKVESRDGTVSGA

Take `CC1(C)CC[C@]2(C(=O)O)C(O)C[C@@]3(C)C(=CCC4[C@@]5(C)CCC(O)C(C)(C)C5CC[C@@]43C)C2C1` (some centres not stated): the Potency result in assay [1] was “inactive”. The result in assay [2] was inactive.

Take `CC1CCC2C(=O)OC(CN3C(=O)c4ccccc4C3=O)CN2C1c1ccc(Br)cc1` (configuration not stated): the activity change, positive = activation in assay [1] was -55.7% [at 11.4 µM]. Besides, in assay [3], the Potency entry is “inactive”.

Regarding `CO[C@H]1COC(=O)C/C=C\[C@H](C)COC(=O)[C@@H](OCc2ccccc2)/C=C\[C@@H]1C`, the activity change, positive = activation in assay [1] is -41.2% [at 11.4 µM]. Moreover, the activation in assay [4] is -11.2%.

`O=C1CCCC=C1[C@H](CCc1ccccc1)OC(=O)c1ccc(Br)cc1`: in assay [1], the activity change, positive = activation is -49.6% [at 11.4 µM]. For the same compound, in assay [3], the Potency was 1580 nM (active).

`C=CC[C@@H]1C=C[C@@H](O/N=C\C[C@@H]2C=C[C@H](OC(C)=O)[C@H](COC(C)=O)O2)[C@@H](CO)O1`: the activity change, positive = activation in assay [1] is -49.3% [at 11.4 µM]. Besides, the activation in assay [4] was 4.01%.

For the compound `O=C1[C@@H]2[C@H]3[C@H](O)[C@H](O)C/C(=N/OC[C@@H](O)COCc4ccco4)[C@H]3CC[C@H]2C(=O)N1c1ccc(F)cc1F`, the activity change, positive = activation in assay [1] is -44.4% [at 11.4 µM]. Besides, the Potency entry in assay [3] is “inactive”.

As for `COC(=O)NC(/C(C(=O)OC)=C(\C)NCc1ccccc1)c1ccc2ccccc2c1` (configuration not stated), in assay [1], the activity change, positive = activation is -55.9% [at 11.4 µM]. Also, the Potency in assay [3] is 63.1 nM (active).

In the case of `C#CCCCCCCCCCCCC(O)CC(O)COC(C)=O` (configuration not stated), the Potency result in assay [1] is “inactive”. Also, the outcome in assay [2] and in assay [5] was inactive.

On to `COc1c(CC(=O)c2cc3c(cc2O)OC(C)(C)C(O)C3)ccc2c1C=CC(C)(C)O2` (configuration not stated), for which the Potency entry in assay [1] is “inactive”. Also, the compound was classed as inactive in assay [2] and in assay [5].

Regarding `C/C(CCN1CCc2nc(-c3ccccc3)c(-c3ccccc3)cc2C1)=N\O[C@@H](C)CN1CCCc2nc(C)c(C)cc21`, the activity change, positive = activation in assay [1] was -58.8% [at 11.4 µM]. Also, the activation in assay [4] is 24.9%.

On to `COc1ccc(-c2ccccc2C2NC(C(=O)O)CCC2C)cc1` (configuration not stated), for which the activity change, positive = activation in assay [1] was -42% [at 11.4 µM]. Also, the Potency result in assay [6] and in assay [3] was “inactive” in each case.

For the compound `O=C1CCC[C@@H](C(C(=O)OCc2ccccc2)C(=O)OCc2ccccc2)C1`, the activity change, positive = activation in assay [1] was -39.2% [at 11.4 µM]. In addition, in assay [4], the activation is -22.4%.

`CCOC(=O)OCC1OC(C#Cc2ccc(Br)cc2)C=CC1OC(=O)OCC` (configuration not stated): the activity change, positive = activation in assay [1] is -52.5% [at 11.4 µM]. The Potency entry in assay [6] and in assay [3] was “inactive” in each case.

On to `CNC1CCC(c2ccc(Cl)c(Cl)c2)c2ccccc21` (configuration not stated), for which, in assay [5], the call was inactive.

For the compound `CC(C)(C)NCC(O)COc1cccc2c1CC(O)C(O)C2` (configuration not stated), the compound was classed as inactive in assay [2].

(Values after PubChem BioAssay (NCATS).)
